Where “and” joins values, the source holds several entries; their conditions need not be identical. Equal values may be shown once. About 79,000 compounds went through this panel and 15% of them were active in at least one assay; those are over-represented in the sample as a whole. Calls of active or inactive are those of the source. Cut-off read from the data, not from the text of the source: active = growth inhibition above about 70%; inactive = the rest.
test: NCI Yeast Anticancer Drug Screen. Data for the sgs1 mgt1 strain (AID 161);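 note: 0% = growth of cultures given vehicle only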; details: S. cerevisiae sgs1 mgt1 strain, at 5.0 µM (retest, dose inferred, filed as 0.5), hits give high values
Method: Growth inhibition of yeast strains with defined genetic alterations is measured as a screen for potential anti-cancer activity. Selected strains with alterations in DNA damage repair or cell cycle control were exposed to compounds and growth inhibition was measured relative to vehicle treated controls. The strain used in this assay is sgs1 mgt1

Compound | growth inhibition
N#CC(C#N)N=Nc1ccc(Cl)cc1 | 24% (inactive)
COc1ccc(Nc2ccc3ccccc3c2)cc1 | -66% (inactive)

same assay, conditions: S. cerevisiae sgs1 mgt1 strain, at 50.0 µM (retest, dose inferred, filed as 5.0), hits give high values

Compound | growth inhibition
N#CC(C#N)N=Nc1ccc(Cl)cc1 | 93% (active)
COc1ccc(Nc2ccc3ccccc3c2)cc1 | 50% (inactive)

same assay, conditions: S. cerevisiae sgs1 mgt1 strain, hits give high values; at 50.0 µM unless noted

Compound | growth inhibition
N#Cc1[nH]c(=O)n(-c2ccc([N+](=O)[O-])cc2)c1N | -25.1% (inactive)
CN1CNC(=O)NC1 | -12.3% (inactive) and 9.8% (inactive)
O=C(CCCn1ccnc1[N+](=O)[O-])NCCn1cnc([N+](=O)[O-])n1 | -6.05% (inactive)
CC(C)CCNc1ccccc1 | -9.85% (inactive)
CC[O-].CC[O-].CN(C)c1ccc([O-])cc1.CN(C)c1ccc([O-])cc1.[Ti+4] | 2.2% (inactive)
OC1(C#CC#CC2(O)CCCCC2)CCCCC1 | 0.2% (inactive)
CC(=O)Nc1ccc(NC(=O)NCCCCCCNC(=O)Nc2ccc(NC(C)=O)cc2)cc1 | -21.6% (inactive)
O=C1c2ccccc2S(=O)(=O)c2c1cccc2[N+](=O)[O-] | 3.6% (inactive)
O/N=C1/C2CC3CC1(c1ccccc1)CC(/C3=N/O)/C2=N\O (stereo not given) | -12.1% (inactive)
CCCCCCCOC(=O)CO | 16.2% (inactive)
COc1cc(C)c(O)c(C(=O)O)c1 | 2.25% (inactive)
CCN(CC)CCNc1c(OC)c(OC)cc2nccnc12 | 30.9% (inactive)
CC(=O)N1C=CC(=Cc2ccccc2)C=C1 | -30.6% (inactive)
CC(C)(C)C1CCC2(CC1)CCN(CCCN1CCOCC1)CC2 | 98.5% (active)
Cc1c(NC(=S)NC(=O)c2ccc([N+](=O)[O-])cc2)c(=O)n(-c2ccccc2)n1C | 16.2% (inactive)
COc1cccc(C(=O)C2N=NCC2c2ccccc2)c1 (stereo not given) | 2% (inactive)
Nc1nnc2nc(C(C(=O)c3ccc(F)cc3)c3nc4nnc(N)n4[nH]c3=O)c(=O)[nH]n12 | -10.2% (inactive)
COC(=O)c1cc2ccc(OC(C)=O)c(OC(C)=O)c2cn1 | 6.05% (inactive)

Compound | growth inhibition
Cc1nnc(-n2cccc2)s1 | -5.3% (inactive)
O=C1/C(=C\c2ccccc2)Sc2cc[nH]c21 | 4.5% (inactive)
Cc1nc(CO)c(-c2ccc([N+](=O)[O-])cc2)o1 | -8.75% (inactive)
COC(=O)c1ccc(-n2cc(C(=O)OC)c([N+]#N)c2[O-])cc1 | -13.6% (inactive)
C=CCc1cc2c(C)cc(=O)oc2c(C)c1OC(C)=O | -1.1% (inactive)
O=CNc1cccnc1C1OCCO1 | 2% (inactive)
Nc1ccccc1NC(=O)C(F)(F)C(F)(F)C(F)(F)C(=O)Nc1ccccc1N | -14.6% (inactive)
NN1CCN(CCO)CC1 | -3.3% (inactive)
O=C1N(Cc2ccccc2)CCN1Cc1ccccc1 | -11.7% (inactive)
Cc1ccc2c(c1)C1(c3ccc(Cl)cc3Cl)Oc3ccc(C)cc3C(c3ccc(Cl)cc3Cl)(O2)O1 | 3.1% (inactive)
Cn1cc(Cc2ccccc2)c(=O)[nH]c1=O | 2.05% (inactive)
O=c1ccn(C2OC(COC3CCCCO3)C(OC3CCCCO3)C2OC2CCCCO2)c(=O)n1-c1ccccc1 (stereo not given) | 10.1% (inactive)
N#C/C=C\c1ccc(-c2cc(C(F)(F)F)cc(C(F)(F)F)c2)o1 | -42.5% (inactive)
CCN(CC)CCN1CC(=O)N2CCCCN2C(=O)C1 | 14.9% (inactive)
CC(=O)C(C)(CC#N)C(CC=O)CCC#N (stereo not given) | 10.2% (inactive)
COc1ccc(C2c3cc(OC)c(OC)cc3C(Cc3ccc([N+](=O)[O-])cc3)C2c2ccc([N+](=O)[O-])cc2)cc1OC (stereo not given) | -4.15% (inactive)
C1COC2SC3=C(SC(=C4SC5=C(SCCS5)S4)S3)SC2O1 (stereo not given) | 19.2% (inactive)
Nn1c(-c2ccccc2)nc2ccc(Br)cc2c1=O | 18.5% (inactive)

From PubChem BioAssay (NCI)
